# Bioassay records as filed in PubChem.
# A selection: hits, their analogues and other compounds. The true share with any hit is near 7.7%.
# NOMO-1 viab = NOMO-1 AML cell viability reduction, primary screen, STK33 inhibitor project, CellTiter-Glo luminescence | inhibition, % (test concentration not listed) | NOMO-1 AML viability, 72 h | actives 7.5% (n = 37,000); in the data active = inhibition above about 80%; inconclusive = no clear call, values can overlap the other calls
# PD-1 reversal = activators reversing PD-1 mediated T-cell inhibition, primary screen, luminescence, primary human CD4 T cells, PD-L1 beads; activation, % (test concentration not listed); CellTiter-Glo 96 h; 29,000 tested, under 10 active; AID 2316, 2010; call rule not given here
# Hedgehog inh = Hedgehog pathway signaling inhibitors, primary screen, luminescence, Shh-LIGHT2 cells, Gli-luciferase | Shh-LIGHT2 Gli-luciferase reporter, 30 h | inhibition, % (no concentration beside the values) | AID 2313, 2010 | actives 2.1% (n = 22,000);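 active = mean inhibition across valid replicates above about 65%, limit read from the data; inconclusive = mean under the limit, yet half or more replicates past it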;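 also: pathway switched on by Shh-conditioned medium diluted 1 in 25 in low serum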
# Numbers stand for hits; 0 = inactive; ? = inconclusive; - = not tested or not shown.
SMILES,NOMO-1 viab,PD-1 reversal,Hedgehog inh
COc1ccc(NC(=O)Nc2cccc3c2O[C@@H](CN(C)Cc2ccc(Oc4ccccc4)cc2)[C@@H](C)CN([C@@H](C)CO)C3=O)cc1,0,0,0
C[C@@H]1CN([C@@H](C)CO)C(=O)c2cccc(NC(=O)Nc3ccc(F)cc3)c2O[C@H]1CN(C)S(=O)(=O)c1ccc(Cl)cc1,0,-,0
COC(=O)c1ccc(NC(=O)CN(c2ccc(I)cc2)S(C)(=O)=O)cc1,0,0,-
C[C@H](CO)N1C[C@H](C)[C@@H](CN(C)Cc2ccc(Oc3ccccc3)cc2)Oc2c(NC(=O)Nc3ccccc3)cccc2C1=O,84.9,0,0
CC1CC[C@]2(C(=O)OC3OC(COC4OC(CO)C(O)C(O)C4O)C(O)C(O)C3O)CC[C@]3(C(=O)O)C(=CCC4[C@@]5(C)CC[C@H](OC6OC(C)C(O)C(O)C6O)C(C)(C)C5CC[C@]43C)C2C1C (some centres not stated),0,0,0
C[C@H](CO)N1C[C@H](C)[C@@H](CN(C)Cc2ccc(C(F)(F)F)cc2)Oc2c(NC(=O)c3ccc(-c4nccs4)cc3)cccc2C1=O,115,0,?
Clc1ccccc1N=C/C=C1\NN=NC1c1ccc(Br)cc1 (configuration not stated),0,0,0
C[C@H](CO)N1C[C@H](C)[C@H](CN(C)S(=O)(=O)c2ccc(Cl)cc2)Oc2c(NC(=O)CCCCCC(=O)Nc3ccccc3N)cccc2C1=O,119.3,0,-
COC(=O)COc1cccc(NC(=O)c2ccccc2-c2ccccc2C(=O)O)c1,0,0,-
COc1ccc(C(C)C)cc1S(=O)(=O)n1cnc2ccccc21,123,0,-
O=c1oc(-c2ccccn2)nc2ccccc12,0,0,0
CS(=O)(=O)N(CC(=O)Nc1ccc(F)cc1)c1ccccc1,0,0,-
Cc1nnc(SCC(=O)Nc2ccc([N+](=O)[O-])cc2O)s1,0,0,-
COC(=O)c1cc(OC)c(OC)cc1NC(=O)CCN1C(=O)c2ccccc2C1=O,0,0,-
Cc1c(NC(=O)CN(c2ccc(F)c(Cl)c2)S(C)(=O)=O)cccc1[N+](=O)[O-],0,0,-
COCCNC(=O)c1c(NC(=O)c2nc(SC)ncc2Cl)sc2c1CCCC2,138,0,-
C[C@@H]1CCCCO[C@H](CN(C)S(=O)(=O)c2ccc(F)cc2)[C@@H](C)CN([C@H](C)CO)C(=O)c2cc(NS(=O)(=O)c3ccc(F)cc3)ccc2O1,0,-,0
CCCCCCCCC[C@@H](O)CC(=O)CCc1ccc(O)c(OC)c1,92,0,0
CCOc1ccc2c(c1)-c1c(ssc1=S)C(C)(C)N2C,86,0,0
Cc1ccc(OCC(=O)Nc2cccc(-c3nc4ccccc4[nH]3)c2)cc1,0,0,-
Cc1[nH]c2ccccc2c1Sc1ccccc1,141,0,71
C=C1C(=O)O[C@H]2C(=C)[C@@H](CCC(=O)O)[C@@H](C)CC[C@@H]12,0,0,0
C[C@H]1CN([C@@H](C)CO)C(=O)c2cccc(NC(=O)Nc3ccccc3)c2O[C@@H]1CN(C)Cc1ccc(Oc2ccccc2)cc1,0,-,0
O=C(NCCC(c1ccc(F)cc1)c1ccco1)c1cccs1 (configuration not stated),0,-,-
Cc1ccc(NC(=O)CSc2nnc(-c3ccc(Cl)c(Cl)c3)n2C)cc1C,0,-,-
SMILES,NOMO-1 viab,PD-1 reversal,Hedgehog inh
COC(=O)CNC(=O)c1cn(-c2ccccc2)nc1-c1ccccc1,0,0,-
Cc1nc2ccccc2n1CC(O)COCC1CC=CCC1 (configuration not stated),0,0,-
Oc1ccc(-c2nc(-c3ccc(F)cc3)c(-c3ccncc3)[nH]2)cc1,0,-,74
C[C@H]1CN([C@@H](C)CO)C(=O)Cc2cc(NS(=O)(=O)c3ccc(F)cc3)ccc2O[C@H]1CN(C)Cc1ccc(Cl)c(Cl)c1,?,0,0
C[C@H]1CN([C@@H](C)CO)C(=O)c2cccc(NC(=O)Nc3ccc(F)cc3)c2O[C@@H]1CN(C)S(=O)(=O)c1ccc(Cl)cc1,0,-,0
CCOC(=O)c1ccccc1NC(=O)C(C)Oc1ccc2c(C)cc(=O)oc2c1 (configuration not stated),104,-,-
C[C@H](CO)N1C[C@H](C)[C@H](CN(C)CC2CCCCC2)Oc2c(NC(=O)c3ccc(-c4nccs4)cc3)cccc2C1=O,0,0,0
Cc1cccc(NC(=O)CSc2nnc(-c3cccc(Br)c3)n2-c2ccccc2)c1,0,0,-
CCn1c(SCC(=O)Nc2ccc(I)cc2)nnc1-c1ccccc1F,0,-,-
N#CC(C#N)=C(Nc1ccccc1Cl)SCc1cccc(F)c1,87,0,112
CC1(C)CC[C@]2(C(=O)O)CC[C@]3(C)C(=CCC4[C@@]5(C)CC[C@H](O[C@@H]6O[C@H](C(=O)O)[C@@H](O[C@@H]7OC[C@@H](O)[C@H](O)[C@H]7O)[C@H](O)[C@H]6O)C(C)(C)C5CC[C@]43C)C2C1O (some centres not stated),0,0,0
COc1ccc(-n2c(-c3ccc(Cl)cc3)n[nH]c2=S)cc1,0,0,0
C[C@@H]1CN([C@@H](C)CO)C(=O)c2cccc(NC(=O)Nc3ccc4c(c3)OCO4)c2O[C@H]1CN(C)Cc1ccc2c(c1)OCO2,93,0,0
O=C(CSc1nc2c(c(C(F)(F)F)n1)CCCC2)Nc1cccc(Cl)c1Cl,0,0,-
